Assay results as given in the supplement of paper PMC10849652.
Of roughly 8,800 targets only a part is listed; those with a hit were picked by preference. About 0.5% of all pairs of compound and target were hits.

Legend:
Assay in all cases: log2 fold change, soluble protein after heating vs DMSO (PISA); higher = thermal stabilisation; K562 lysate, 10 uM; active = over 0.2 and 3.5 SD of the protein, either way, in both replicates (recomputed)
[1] = compound: NCC(=O)Nc1ccc(-n2nc(C(F)(F)F)cc2-c2ccc3c(ccc4ccccc43)c2)cc1
Outline: (§1)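 Following dounce homogenisation of K562 pellets in PBS pH 7.4 with 1 mM MgCl2, crude extract at 1 mg/mL protein was incubated for 30 min with 10 μM compound. Aliquots were then heated for 3 min over 48°C-58°C and pooled, NP-40 was added to 0.5% at 4°C, and soluble protein was recovered as the supernatant at 21,000xg for 90 min. Channel-sum-equalised TMTpro 16plex LC-MS/MS quantified this protein. Each value, from duplicates, is a log-two fold change in thermal stability relative to solvent controls.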

vorinostat = compound: O=C(CCCCCCC(=O)Nc1ccccc1)NO [vorinostat]
Outline: as §1

silmitasertib = compound: O=C(O)c1ccc2c(c1)nc(Nc1cccc(Cl)c1)c1ccncc12 [silmitasertib]
Outline: as §1

[2] = compound: O=C1NC(=O)C(c2cnc3ccccn23)=C1c1cn2c3c(cc(F)cc13)CN(C(=O)N1CCCCC1)CC2
Outline: as §1

entospletinib = compound: c1cn2cc(-c3ccc4cn[nH]c4c3)nc(Nc3ccc(N4CCOCC4)cc3)c2n1 [entospletinib]
Outline: as §1

Measured: log2 fold change

REXO4 (UniProt Q9GZR2)
UniProt Q9GZR2, sequence (Q9GZR2 whole entry, looked up): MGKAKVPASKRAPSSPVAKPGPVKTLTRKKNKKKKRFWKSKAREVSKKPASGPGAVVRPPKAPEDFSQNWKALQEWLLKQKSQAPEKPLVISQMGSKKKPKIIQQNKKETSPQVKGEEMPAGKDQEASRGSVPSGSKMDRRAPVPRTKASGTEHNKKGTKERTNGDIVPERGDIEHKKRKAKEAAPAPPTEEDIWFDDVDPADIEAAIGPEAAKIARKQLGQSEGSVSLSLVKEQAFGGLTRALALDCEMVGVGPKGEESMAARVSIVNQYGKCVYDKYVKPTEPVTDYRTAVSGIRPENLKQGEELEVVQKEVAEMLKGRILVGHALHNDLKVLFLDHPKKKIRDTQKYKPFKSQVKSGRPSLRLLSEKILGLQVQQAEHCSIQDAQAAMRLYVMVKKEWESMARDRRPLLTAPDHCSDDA
inactive: [1] 0.03 | vorinostat -0.127 | silmitasertib 0.05 | [2] -0.035 | entospletinib 0.067

RFC3 (UniProt P40938)
UniProt P40938, sequence (P40938 whole entry, looked up): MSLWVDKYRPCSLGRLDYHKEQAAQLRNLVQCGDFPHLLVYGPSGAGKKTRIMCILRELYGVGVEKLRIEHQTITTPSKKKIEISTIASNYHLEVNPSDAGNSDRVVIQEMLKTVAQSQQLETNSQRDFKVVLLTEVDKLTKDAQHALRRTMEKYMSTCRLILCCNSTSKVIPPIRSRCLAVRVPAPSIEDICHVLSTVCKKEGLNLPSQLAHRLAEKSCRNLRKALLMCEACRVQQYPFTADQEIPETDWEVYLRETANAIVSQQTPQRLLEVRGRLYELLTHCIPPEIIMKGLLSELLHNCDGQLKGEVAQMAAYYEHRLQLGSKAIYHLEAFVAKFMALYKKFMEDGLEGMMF
inactive: [1] -0.01 | silmitasertib 0.035 | [2] 0.006 | entospletinib 0.018
active: vorinostat -0.365

RPS9 (UniProt P46781)
inactive: [1] -0.03 | vorinostat 0.125 | silmitasertib 0.042 | [2] 0.002 | entospletinib 0.004

RPL8 (UniProt P62917)
inactive: [1] -0.041 | vorinostat 0.12 | silmitasertib 0 | [2] 0.089 | entospletinib -0.006

SERPINI1 (UniProt Q99574)
UniProt Q99574, sequence (Q99574 whole entry, looked up): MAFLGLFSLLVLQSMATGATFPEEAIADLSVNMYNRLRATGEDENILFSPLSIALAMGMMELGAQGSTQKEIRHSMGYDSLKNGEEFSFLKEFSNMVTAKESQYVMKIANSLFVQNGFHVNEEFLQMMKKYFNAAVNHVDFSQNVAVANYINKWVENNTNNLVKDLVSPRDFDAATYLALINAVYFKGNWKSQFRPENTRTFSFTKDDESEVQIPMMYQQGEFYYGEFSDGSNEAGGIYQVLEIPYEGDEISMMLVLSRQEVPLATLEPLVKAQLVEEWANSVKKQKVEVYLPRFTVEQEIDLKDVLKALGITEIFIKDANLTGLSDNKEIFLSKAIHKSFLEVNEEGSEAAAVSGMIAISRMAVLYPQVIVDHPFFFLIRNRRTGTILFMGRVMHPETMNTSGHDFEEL
inactive: [1] -0.04 | vorinostat 0.124 | silmitasertib -0.021 | [2] -0.003 | entospletinib -0.016

RABL3 (UniProt Q5HYI8)
UniProt Q5HYI8, sequence (Q5HYI8 whole entry, looked up): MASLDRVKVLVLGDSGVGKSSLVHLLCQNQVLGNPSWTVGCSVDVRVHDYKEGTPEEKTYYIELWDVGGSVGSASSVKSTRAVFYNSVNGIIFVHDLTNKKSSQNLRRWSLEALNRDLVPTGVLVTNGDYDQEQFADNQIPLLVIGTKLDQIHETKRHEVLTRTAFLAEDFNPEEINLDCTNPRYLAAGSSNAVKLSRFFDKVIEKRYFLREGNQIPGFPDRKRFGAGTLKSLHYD
inactive: [1] 0.031 | vorinostat -0.126 | silmitasertib 0.445 | [2] -0.039 | entospletinib 0

RNF2 (UniProt Q99496)
UniProt Q99496, sequence (Q99496 whole entry, looked up): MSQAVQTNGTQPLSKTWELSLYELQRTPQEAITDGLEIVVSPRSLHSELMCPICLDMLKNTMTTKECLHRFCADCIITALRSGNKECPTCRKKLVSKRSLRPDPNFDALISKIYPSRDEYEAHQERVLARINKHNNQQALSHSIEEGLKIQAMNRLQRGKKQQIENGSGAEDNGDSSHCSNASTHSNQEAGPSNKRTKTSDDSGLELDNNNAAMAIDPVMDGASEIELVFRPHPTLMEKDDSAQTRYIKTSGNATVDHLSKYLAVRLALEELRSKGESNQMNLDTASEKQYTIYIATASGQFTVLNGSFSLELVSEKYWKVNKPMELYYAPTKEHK
inactive: [1] -0.015 | vorinostat -0.037 | silmitasertib 0.021 | [2] 0.008 | entospletinib -0.033

RIOK3 (UniProt O14730)
UniProt O14730, sequence (O14730 whole entry, looked up): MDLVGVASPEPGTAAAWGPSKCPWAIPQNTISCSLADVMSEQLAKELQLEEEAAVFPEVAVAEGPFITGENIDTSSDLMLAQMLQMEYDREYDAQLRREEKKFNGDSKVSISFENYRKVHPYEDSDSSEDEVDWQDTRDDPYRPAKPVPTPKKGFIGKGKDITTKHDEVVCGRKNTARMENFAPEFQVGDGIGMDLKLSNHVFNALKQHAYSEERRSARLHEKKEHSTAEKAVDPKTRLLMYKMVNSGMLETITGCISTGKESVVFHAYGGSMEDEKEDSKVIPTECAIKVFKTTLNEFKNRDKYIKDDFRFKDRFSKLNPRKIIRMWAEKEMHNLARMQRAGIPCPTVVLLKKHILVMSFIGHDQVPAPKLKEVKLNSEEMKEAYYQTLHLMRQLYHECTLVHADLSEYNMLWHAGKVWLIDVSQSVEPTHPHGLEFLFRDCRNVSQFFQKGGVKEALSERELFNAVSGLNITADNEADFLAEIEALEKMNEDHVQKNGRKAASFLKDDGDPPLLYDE
active: vorinostat -0.605
inactive: [1] -0.024 | silmitasertib -0.017 | [2] -0.024 | entospletinib -0.004

RFC5 (UniProt P40937)
UniProt P40937, sequence (P40937 whole entry, looked up): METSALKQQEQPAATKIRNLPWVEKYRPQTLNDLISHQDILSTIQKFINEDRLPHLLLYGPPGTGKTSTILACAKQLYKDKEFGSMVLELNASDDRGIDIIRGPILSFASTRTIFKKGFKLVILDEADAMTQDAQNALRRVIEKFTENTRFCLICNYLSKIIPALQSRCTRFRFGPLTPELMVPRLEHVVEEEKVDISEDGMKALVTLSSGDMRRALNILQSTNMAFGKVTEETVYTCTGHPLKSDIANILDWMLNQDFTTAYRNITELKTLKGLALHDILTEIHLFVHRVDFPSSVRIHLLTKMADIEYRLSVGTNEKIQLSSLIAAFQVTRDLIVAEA
inactive: [1] 0.019 | silmitasertib 0.031 | [2] 0.019 | entospletinib 0.014
active: vorinostat -0.492

RDX (UniProt P35241)
UniProt P35241, sequence (P35241 whole entry, looked up): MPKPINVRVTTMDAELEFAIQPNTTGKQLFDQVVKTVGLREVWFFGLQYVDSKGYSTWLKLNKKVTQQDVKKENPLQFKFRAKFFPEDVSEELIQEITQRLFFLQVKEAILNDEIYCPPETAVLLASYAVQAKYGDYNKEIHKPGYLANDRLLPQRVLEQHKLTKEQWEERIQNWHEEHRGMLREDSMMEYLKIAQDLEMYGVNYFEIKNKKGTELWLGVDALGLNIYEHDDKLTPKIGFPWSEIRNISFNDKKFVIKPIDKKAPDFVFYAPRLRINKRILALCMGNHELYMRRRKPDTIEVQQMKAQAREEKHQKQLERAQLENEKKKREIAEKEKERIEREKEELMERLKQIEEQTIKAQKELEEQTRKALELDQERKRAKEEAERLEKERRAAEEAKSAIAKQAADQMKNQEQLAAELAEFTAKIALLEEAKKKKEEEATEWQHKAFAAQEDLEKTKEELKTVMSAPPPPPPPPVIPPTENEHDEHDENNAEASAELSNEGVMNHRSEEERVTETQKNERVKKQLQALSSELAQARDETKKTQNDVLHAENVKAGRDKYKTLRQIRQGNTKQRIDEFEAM
inactive: [1] 0.002 | vorinostat 0.129 | silmitasertib -0.017 | [2] -0.008 | entospletinib 0.023

RPL37A (UniProt P61513)
inactive: [1] 0.028 | vorinostat 0.08 | silmitasertib -0.021 | [2] 0.093 | entospletinib -0.005

RNF123 (UniProt Q5XPI4)
UniProt Q5XPI4, sequence (Q5XPI4 whole entry, looked up): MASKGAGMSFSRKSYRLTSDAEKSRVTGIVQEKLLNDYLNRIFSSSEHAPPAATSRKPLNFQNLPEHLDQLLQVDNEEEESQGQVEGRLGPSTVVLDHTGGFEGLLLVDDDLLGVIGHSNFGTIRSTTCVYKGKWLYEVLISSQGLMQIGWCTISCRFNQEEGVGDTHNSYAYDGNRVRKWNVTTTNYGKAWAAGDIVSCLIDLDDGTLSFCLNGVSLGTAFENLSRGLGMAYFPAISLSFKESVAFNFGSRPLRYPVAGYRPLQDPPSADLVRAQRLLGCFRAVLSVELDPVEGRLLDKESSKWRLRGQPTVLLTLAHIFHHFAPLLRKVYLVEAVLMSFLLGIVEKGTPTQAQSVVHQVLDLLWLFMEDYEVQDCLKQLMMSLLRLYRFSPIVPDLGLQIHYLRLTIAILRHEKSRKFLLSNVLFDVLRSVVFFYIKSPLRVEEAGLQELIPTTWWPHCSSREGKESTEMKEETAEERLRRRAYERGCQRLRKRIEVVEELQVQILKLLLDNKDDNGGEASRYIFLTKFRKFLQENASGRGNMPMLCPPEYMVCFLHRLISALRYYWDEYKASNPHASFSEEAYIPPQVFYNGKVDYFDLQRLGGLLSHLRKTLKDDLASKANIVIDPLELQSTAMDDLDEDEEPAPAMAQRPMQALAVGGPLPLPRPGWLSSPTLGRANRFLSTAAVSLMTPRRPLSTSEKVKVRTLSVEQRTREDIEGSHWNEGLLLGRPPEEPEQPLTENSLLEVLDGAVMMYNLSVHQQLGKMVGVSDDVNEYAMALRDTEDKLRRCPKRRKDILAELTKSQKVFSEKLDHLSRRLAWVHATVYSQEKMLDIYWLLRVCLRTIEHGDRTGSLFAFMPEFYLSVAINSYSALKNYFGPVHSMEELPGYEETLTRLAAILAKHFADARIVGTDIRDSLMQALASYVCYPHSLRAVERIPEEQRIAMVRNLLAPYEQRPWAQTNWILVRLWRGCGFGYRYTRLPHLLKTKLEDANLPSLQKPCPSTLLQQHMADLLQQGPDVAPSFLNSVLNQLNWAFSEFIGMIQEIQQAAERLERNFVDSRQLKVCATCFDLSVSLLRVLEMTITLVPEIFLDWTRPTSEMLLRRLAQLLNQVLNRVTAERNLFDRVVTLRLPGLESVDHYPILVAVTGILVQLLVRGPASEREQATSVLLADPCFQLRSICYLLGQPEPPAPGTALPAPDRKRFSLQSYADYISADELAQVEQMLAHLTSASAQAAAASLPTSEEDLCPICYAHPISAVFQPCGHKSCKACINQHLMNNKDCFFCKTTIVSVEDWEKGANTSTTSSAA
inactive: [1] 0.014 | silmitasertib -0.016 | [2] -0.002 | entospletinib 0
active: vorinostat -0.385

SESN2 (UniProt P58004)
UniProt P58004, sequence (P58004 whole entry, looked up): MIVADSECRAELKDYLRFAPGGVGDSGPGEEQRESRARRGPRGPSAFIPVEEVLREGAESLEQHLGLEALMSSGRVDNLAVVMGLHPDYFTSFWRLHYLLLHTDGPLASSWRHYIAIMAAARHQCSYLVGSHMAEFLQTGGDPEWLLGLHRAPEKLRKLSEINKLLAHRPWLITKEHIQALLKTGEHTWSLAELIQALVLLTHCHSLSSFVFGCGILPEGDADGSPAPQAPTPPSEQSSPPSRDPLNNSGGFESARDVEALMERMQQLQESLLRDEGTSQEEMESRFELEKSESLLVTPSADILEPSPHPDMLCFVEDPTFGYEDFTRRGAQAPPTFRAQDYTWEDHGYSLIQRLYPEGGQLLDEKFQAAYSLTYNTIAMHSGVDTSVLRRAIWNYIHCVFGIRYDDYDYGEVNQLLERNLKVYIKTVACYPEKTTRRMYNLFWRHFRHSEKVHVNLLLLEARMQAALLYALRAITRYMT
inactive: [1] 0.006 | silmitasertib 0.066 | [2] 0.022 | entospletinib 0.073
active: vorinostat -0.367
